From PubChem BioAssay
Giardia FBPA inh-1: Giardia lamblia aldolase inhibition; Potency, µM (series often up to 59.6 µM), for the others: at the top dose activity, negative = inhibition, hits mostly inhibitors; 290,000 tested, 0.71% active; AID 2451; purified Giardia FBPA; also: potency is read from the fitted curve at half-maximal effect; nearly all actives have a fitted effect of over 55% in size
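40 nM FBPA preincubated 10 min at RT with compound (up to 57.5 uM final), then substrate plus GAPDH/TPI/NAD/arsenate coupling and diaphorase/resazurin added. Fluorescence read after 20 min at RT, 525/598 nm.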
Pf growth 96h: P. falciparum growth inhibition at 96 hour, primary screen for plastid delayed-death inhibitors; 320,000 tested, 6.9% active; Potency, µM (top dose mostly 28.7 µM), without a hit: top-dose activity change, negative = inhibition, hits mostly inhibitors; AID 504834; P. falciparum luciferase reporter growth, 96 h; also: potency is read from the fitted curve at half-maximal effect
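Erythrocytes infected with luciferase-expressing P. falciparum were dispensed at 2% hematocrit and 0.05% parasitemia (final), then incubated with compounds 96 hours at 37 C in 5% CO2. Luminescence after detection reagent addition reported growth.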
Pf growth 48h: P. falciparum growth inhibition at 48 hours (one generation) | P. falciparum luciferase growth in erythrocytes, 48 h | Potency, µM (doses to about 28.7 µM), for the others: at the top dose activity change, negative = inhibition, usual class: inhibitors | 310,000 tested, 5.9% active | AID 504832; also: potency is read from the fitted curve at half-maximal effect
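Luciferase-expressing P. falciparum in infected erythrocytes (2% hematocrit, 0.1% parasitemia final) in RPMI 1640/0.5% Albumax were exposed to compound for 48 hours at 37 C, 5% CO2; growth read as luminescence.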
HCMV antiviral: blocks human cytomegalovirus replication; HFF cells, HCMV-luciferase reporter, 72 h; active compounds read low; activity change, negative = inhibition, % at 57.5 µM; 410,000 tested, 4.5% active; AID 1259415; in the data active = activity change below about -60%; inconclusive = no clear call, values can overlap the other calls; inactive = above about -39%
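HFF cells seeded 16 h at 37C, treated with compounds, infected with luciferase-reporter HCMV at MOI 1 PFU/cell; luciferase read at 72 h post infection, normalized to buffer-only and Salinomycin controls.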
Sm TGR inh: S. mansoni TGR enzyme inhibition | Q962Y6 | purified TGR, DTNB reduction, TNB absorbance 405 nm | Potency, µM (series often up to 114 µM), inactives show at the top dose activity change, negative = inhibition, most hits filed as inhibitors | 360,000 tested, 3% active; also: potency is read from the fitted curve at half-maximal effect; nearly all actives have a fitted effect of over 60% in size
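Kinetic colorimetric format: TGR-catalysed, NADPH-driven DTNB reduction monitored via TNB absorbance. Enzyme dispensed at 20 nM; compound exposure 15 min at room temperature before reaction start.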
Giardia growth: Giardia lamblia growth inhibition. shares compounds with Giardia FBPA inh-1. Giardia lamblia trophozoite growth inhibition. Potency, µM (series often up to 57.5 µM), for inactives: top-dose activity change, negative = inhibition, most hits filed as inhibitors. 1,500 tested, 5% active. AID 2785;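 also: potency is read from the fitted curve at half-maximal effect; trophozoites exposed to compound for 48 h at 37 °C; nearly all actives have a fitted effect of over 70% in size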
Mammalian tox: counter-screen for Giardia aldolase inhibitors: mammalian cell toxicity; shares compounds with Giardia FBPA inh-1; mammalian cell viability counter-screen, qHTS; Potency, µM (series often up to 57.5 µM), without a hit: at the highest dose viability change, negative = toxicity, most hits filed as inhibitors; 1,500 tested, 4% active; AID 2786;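 also: Chinese hamster ovary cells used as mammalian cytotoxicity surrogate; viability measured as cellular ATP by luminescence; potency is read from the fitted curve at half-maximal effect; compound exposure lasted 48 h before reading; nearly all actives have a fitted effect of over 60% in size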
Giardia FBPA inh-2: confirmation of Giardia fructose-bisphosphate aldolase inhibitors | shares compounds with Giardia FBPA inh-1 | purified Giardia aldolase enzyme activity, qHTS | Potency, µM (doses to about 57.5 µM), for inactives: at the top dose activity change, negative = inhibition, actives largely listed as inhibitors | 1,500 tested, 5% active | AID 2787; also: potency is read from the fitted curve at half-maximal effect; nearly all actives have a fitted effect of over 45% in size
Rabbit FBPA inh: rabbit FBP aldolase inhibition by Giardia aldolase hits. shares compounds with Giardia FBPA inh-1. Rabbit muscle FBPA enzyme inhibition, selectivity counter-screen. Potency, µM (top dose mostly 57.5 µM), for the others: top-dose activity, negative = inhibition, most hits filed as inhibitors. 1,500 tested, 4% active. AID 2794; also: potency is read from the fitted curve at half-maximal effect; nearly all actives have a fitted effect of over 60% in size
Target sequence (P00883 whole entry, looked up): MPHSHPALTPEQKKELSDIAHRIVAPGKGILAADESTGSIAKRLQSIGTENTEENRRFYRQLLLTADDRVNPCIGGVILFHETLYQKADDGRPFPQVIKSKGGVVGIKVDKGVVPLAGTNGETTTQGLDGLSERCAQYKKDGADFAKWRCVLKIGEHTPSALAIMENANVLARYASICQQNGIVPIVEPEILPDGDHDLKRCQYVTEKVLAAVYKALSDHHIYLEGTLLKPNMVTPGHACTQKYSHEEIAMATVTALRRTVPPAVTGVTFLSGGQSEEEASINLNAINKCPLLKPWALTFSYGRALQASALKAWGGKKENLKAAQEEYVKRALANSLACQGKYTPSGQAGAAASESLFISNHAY
GAPDH coupling: counter-screen for Giardia aldolase inhibitors: GAPDH coupling enzyme | 1,500 tested, 6% active | Potency, µM (top dose mostly 57.5 µM), for the others: at the highest dose activity change, negative = inhibition, actives largely listed as inhibitors | GAPDH coupling enzyme counterscreen, biochemical, qHTS | shares compounds with Giardia FBPA inh-1; also: potency is read from the fitted curve at half-maximal effect; nearly all actives have a fitted effect of over 55% in size
* hit, by the source's call; i = inactive; ? = inconclusive; · = not tested or not shown; [ ] = another dose, or the depositor's remark. An excerpt weighted towards active compounds, which were near 14% of everything screened. Unless noted, calls follow the shape of the dose curve; as a rule, active = well fitted curve in the direction sought with a large enough effect; inconclusive = small, poorly fitted or top-dose-only effect, or another doubt; inactive = no such curve, though single readings can be large; an effect the other way counts as inactive or inconclusive. % is scaled to controls: 0 for no effect and ±100 for the full control effect.

SMILES	Giardia FBPA inh-1	Pf growth 96h	Pf growth 48h	HCMV antiviral	Sm TGR inh	Giardia growth	Mammalian tox	Giardia FBPA inh-2	Rabbit FBPA inh	GAPDH coupling
Cc1nn2c(=S)[nH]nc2[nH]c1=O	11µM*	-1%	0%	-38	-3%	0%[10.4 µM]	-7%	-7%	-6%	9%
N#C/C(=N\Nc1ccccc1)C(N)=S	20µM*	0%	?	-19	-3%	?	7%	12%	24%	13%
Cc1ccccc1-n1c(-c2ccc(=O)[nH]n2)n[nH]c1=S	6.3µM*	24%	-8%	13	10%	16%	-2%	0%	11%	-4%
CCc1ccc(Nc2n[n+](-c3ccccc3)c(-c3ccc(N(CC)CC)cc3)s2)cc1	25µM*	3.3µM*	?	-93*	-23%	4%	?	4%	5%	6%
CCN(CC)C(=S)S	·	?	-18%	·	·	·	·	·	·	·
OC1(c2ccccc2Cl)NN=C2CCCCCN21 (centres undefined)	-9%	61%	-10%	-18	-6%	·	·	·	·	·
Cn1nnnc1SCCNCc1ccccc1Cl	·	·	·	29	-5%	·	·	·	·	·
O=C1C(=O)N(CCCN2CCOCC2)C(c2ccc(F)cc2)/C1=C(/O)c1ccccc1 (centres undefined)	-1%	?	2%	24	?	·	·	·	·	·
CCc1cc(-c2n[nH]c(=S)n2N)n(C)n1	10µM*	?	-8%	-3	11%	?	0%	1%	1%	8%
Cc1ccc(OCC(=O)NCC(=O)OCc2cc(=O)n3nc(CC(C)C)sc3n2)cc1	·	·	·	5	3%	·	·	·	·	·
O=C(CSc1nn(-c2ccc(F)cc2)c(=S)s1)N1CCN(C(=O)c2ccco2)CC1	3%	·	-14%	-15	-28%	·	·	·	·	·
CC(=O)CSc1nnc2cc(C)c3cc(C)cc(C)c3n12	·	·	·	19	-3%	·	·	·	·	·
Cc1nc2ccc(NC(=O)CCS(=O)(=O)c3ccc(Cl)cc3)cc2s1	7%	?	-25%	?	-16%	·	·	·	·	·
CSc1ccccc1NC(=O)CN(C)Cc1cccc(Cl)c1	22µM*	?	?	-38	15%	9%	17%	5%	4%	11%
CCOc1ccc(N(CC(=O)Nc2ccc(OC)cc2)C2=NC3CS(=O)(=O)CC3S2)cc1 (centres undefined)	13µM*	13µM*	6%	-5	1%	-12%	-14%	3%	6%	10%
COC(=O)[C@@]1(Cc2ccccc2)[C@H]2c3cc(C(=O)N(C)C)n(Cc4ccccn4)c3C[C@H]2CN1C(=O)c1ccccc1	1%	·	·	·	·	·	·	·	·	·
Cc1cc(C)cc(N2C(=O)CC(Sc3ncn[nH]3)C2=O)c1 (centres undefined)	20µM*	i	-8%	-3	0.5µM*	22%	-4%	4%	4%	11%
CC(C)(C)c1ccccc1OCCCCCn1ccnc1	18µM*	5.9µM*	12µM*	13	1%	68%	8%	-14%	-20%	-13%
Cc1ccc2nc(CSc3nnc(-c4ccco4)o3)cc(=O)n2c1	?	·	-20%	-21	0%	·	·	·	·	·
CC(C)OC(=O)CC1C(=O)NCCN1C(=S)NC(=O)c1cccs1 (centres undefined)	5.6µM*	7%	42%	-30	-30%	4%[38.3 µM]	-2%	-2%	4%	-2%
